Laboratory results reported in PubChem BioAssay (EPA / NIEHS).
Records with an inconclusive call do not appear. Activity calls are given as the source filed them. Rule for the calls, unless noted: active = hit-call score of the fitted dose curve at least 0.9, where 1 is the maximum; inactive = score below 0.9.

Key:
[1] = CCTE_Shafer_MEA_acute_spike_number: CCTE's Neural Acute Assay for Total Number of Spikes, Shafer Lab (AID 2284008)
In short: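 Rat primary cortical neurons on 48-well MEA plates, DIV 13 or 15, at 37 C. 40 min baseline then 40 min with compound (0.03-40 uM); spikes detected at 8x rms noise, expressed as percent change from baseline.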

[2] = CCTE_Shafer_MEA_acute_firing_rate_mean: CCTE's Neural Acute Assay for Mean Firing Rate, Shafer Lab (AID 2284009);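 note: analyzed for loss of signal so actives lower firing rate relative to DMSO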
In short: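 Spontaneous spiking of primary rat cortical networks, DIV 13/15, 37 C. Compound 0.03-40 uM, n ≥3 wells; 40 min baseline vs 40 min treated. Endpoint fitted in loss-of-signal direction against DMSO.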

[3] = CCTE_Shafer_MEA_acute_burst_number: CCTE's Neural Acute Assay for Single-Electrode Bursts, Shafer Lab (AID 2284013)
In short: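 Burst totals were derived with adaptive spike detection (8x rms threshold) on filtered signals from rat cortical cultures; change relative to pre-treatment baseline after 40-min compound exposure (0.03-40 uM) was fitted in the negative direction against DMSO.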

[4] = CCTE_Shafer_MEA_acute_burst_duration_mean: CCTE's Neural Acute Assay for Mean Burst Duration, Shafer Lab (AID 2284014);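 note: hits are decreases in mean burst duration relative to DMSO controls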
In short: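 Acute exposure of mature rat cortical networks (DIV 13 or 15) grown on microelectrode arrays to 0.03-40 uM compound. Mean burst duration compared with the 40-min pre-dose baseline over a 40-min post-dose recording at 37 C.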

[5] = CCTE_Shafer_MEA_acute_per_burst_spike_number_mean: CCTE's Neural Acute Assay for Average Number of Spikes Per Burst, Shafer Lab (AID 2284015);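 note: hits are decreases in mean spikes per burst versus baseline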
In short: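 Percent change in mean spikes per single-electrode burst is compared between a 40 min baseline and a 40 min recording with compound (0.03-40 uM). Cultures were rat cortical neurons on MEA plates at DIV 13 or 15, recorded at 37 C, with DMSO as the negative control.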

[6] = CCTE_Shafer_MEA_acute_interburst_interval_mean: CCTE's Neural Acute Assay for Mean Interburst Interval, Shafer Lab (AID 2284016);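 note: percent change of mean interburst interval versus each well's own pre-dose baseline; curves fitted for decrease in interburst interval relative to DMSO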
In short: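 Percent change in mean single-electrode interburst interval was calculated per well from 40 min recordings before and after compound (0.03-40 uM). Recordings were made at 37 C on rat cortical cultures at DIV 13 or 15, with spikes detected at 8x rms threshold.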

[7] = CCTE_Shafer_MEA_acute_burst_percentage_mean: CCTE's Neural Acute Assay for Percentage of Spikes in a Burst, Shafer Lab (AID 2284017)
In short: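 Well-level mean burst percentage from a 40-min recording after compound (0.03-40 uM) expressed as percent change from a 40-min baseline at 37C. Cultures: primary rat cortical neurons on MEA, dosed on DIV 13 or 15; fitted downward relative to DMSO.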

[8] = CCTE_Shafer_MEA_acute_per_network_burst_spike_number_std: CCTE's Neural Acute Assay for Standard Deviation of Number of Spikes in a Network Burst, Shafer Lab (AID 2284020);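 note: fitted for decrease in spike-number SD versus DMSO so actives lower it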
In short: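 Acute MEA exposure, rat cortical neurons, 0.03-40 uM. Per-well % change versus own baseline; DMSO as negative control.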

[9] = CCTE_Shafer_MEA_acute_per_network_burst_electrodes_number_mean: CCTE's Neural Acute Assay for Mean Number of Electrodes in a Network Burst, Shafer Lab (AID 2284021);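 note: curves fitted for decreases only so hits reduce electrodes per burst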
In short: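 Rat primary cortical neurons on 48-well MEAs, DIV 13 or 15, were treated at 0.03-40 uM. Spikes were detected at 8x rms noise and recorded at 37 C. The mean electrodes per network burst in a 40 min exposure recording was expressed as percent change from a 40 min baseline.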

[10] = CCTE_Shafer_MEA_acute_network_burst_percentage: CCTE's Neural Acute Assay for Percentage of Network Bursts, Shafer Lab (AID 2284022);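 note: curves fitted for loss so actives lower network burst percentage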
In short: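 Rat primary cortical neuron networks on 48-well MEA plates, DIV 13 or 15, treated acutely with compound (0.03-40 uM, at least three wells). Percent of spikes within network bursts compared between 40-min recordings before and during exposure at 37 C, expressed as percent change.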

[11] = CCTE_Shafer_MEA_acute_cross_correlation_HWHM: CCTE's Neural Acute Assay for Cross Correlation at Half Width at Half Maximum, Shafer Lab (AID 2284026);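 note: spontaneous network firing of rat primary cortical neurons on multiwell microelectrode arrays; percent change per well from pre-dose baseline in spike cross-correlogram half width; hits are a decrease in cross-correlogram half width relative to DMSO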
In short: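 Rat primary cortical neurons on 48-well MEA plates; 40-min baseline and 40-min post-exposure recordings at 37 C on DIV 13 or 15, compounds 0.03-40 uM. Spikes detected at 8x rms noise; percent change in cross-correlogram HWHM per well vs baseline.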

[12] = CCTE_Shafer_MEA_dev_firing_rate_mean: CCTE's Neural Network Formation Assay for Mean Firing Rate, Shafer Lab (AID 2284031)
In short: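 Extracellular spike frequency, AUC over DIV 5–12 recordings, in rat cortical neuron MEA cultures dosed from plating; loss direction vs DMSO.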

[13] = CCTE_Shafer_MEA_dev_per_burst_spike_percent: CCTE's Neural Network Formation Assay for Percent of Spikes in a Burst, Shafer Lab (AID 2284032)
In short: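 Value is trapezoidal AUC over recordings on days 5, 7, 9 and 12 of the well-mean fraction of spikes falling in single-electrode bursts; rat cortical cultures exposed continuously from plating, treatment renewed DIV 5 and 9, fitted downward against DMSO.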

[14] = CCTE_Shafer_MEA_dev_active_electrodes_number: CCTE's Neural Network Formation Assay for Number of Active Electrodes, Shafer Lab (AID 2284040; active = hit-call score of the fitted dose curve at least 0.9, where 1 is the maximum)
In short: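 Developing rat cortical networks on MEAs, exposed DIV 0–12. Value is the AUC of active-electrode counts (≥5 spikes/min) from days 5, 7, 9, 12, relative to DMSO.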

[15] = CCTE_Shafer_MEA_dev_burst_rate: CCTE's Neural Network Formation Assay for Burst Rate, Shafer Lab (AID 2284042)
In short: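 Exposure ran continuously over 12 days of network development in rat cortical cultures, with compound refreshed during full media changes on DIV 5 and 9. Single-electrode bursts per recording time, well-mean over active electrodes, trapezoidal AUC across days 5–12, fitted downward relative to DMSO.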

[16] = CCTE_Shafer_MEA_dev_per_burst_interspike_interval: CCTE's Neural Network Formation Assay for Burst Interspike Interval, Shafer Lab (AID 2284044)
In short: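 Primary rat cortical neurons on 48-well MEA plates, exposed from day 0 through day 12, treatment renewed at DIV 5 and 9. Within-burst interspike interval recorded days 5, 7, 9, 12, well-averaged, summarised as AUC; negative fit versus DMSO.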

[17] = CCTE_Shafer_MEA_dev_burst_duration_mean: CCTE's Neural Network Formation Assay for Mean Burst Duration, Shafer Lab (AID 2284045)
In short: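 Network-formation assay in primary rat cortical neurons; treatment spans twelve days of development. Mean burst duration per well is integrated by trapezoidal AUC and fitted in the loss-of-signal direction against DMSO baseline.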

[18] = CCTE_Shafer_MEA_dev_interburst_interval_mean: CCTE's Neural Network Formation Assay for Mean Interburst Interval, Shafer Lab (AID 2284046);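 note: well-mean interburst interval of bursting electrodes as AUC over four recording days; curve fitted for decrease in interburst interval relative to DMSO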
In short: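 Primary rat cortical neurons on PEI-coated 48-well MEA plates (laminin added with cells at plating) (16 electrodes/well), exposed from plating day 0 with renewal at DIV 5 and 9. Mean inter-burst interval averaged over bursting electrodes, AUC across days 5, 7, 9, 12; DMSO baseline.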

[19] = CCTE_Shafer_MEA_dev_inter_network_spike_interval_mean: CCTE's Neural Network Formation Assay for Mean Inter-network Spike Interval, Shafer Lab (AID 2284047)
In short: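 Mean time between consecutive network-spike peaks, recorded extracellularly (adaptive spike detection) on DIV 5, 7, 9 and 12, summarized as trapezoidal AUC. Rat cortical cultures on MEAs dosed continuously days 0–12, re-dosed at feeds; loss-of-signal fit relative to DMSO.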

Measured: outcome

O=C(O)CNCP(=O)(O)O
inactive: all assays above
